# aSyn rescue: alpha-synuclein toxicity inhibition in yeast. 370,000 compounds, 0.14% hits. Potency, µM (highest dose often 46.1 µM), for inactives: at the top dose growth rescue (activation), hits mostly activators. Yeast expressing alpha-synuclein, growth rescue, BacTiter-Glo, 24 h; note: % of control where 0% means no effect; nearly all actives have a fitted effect of over 65% in size
#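 Screening used galactose-induced yeast with toxic alpha-synuclein levels, exposed to compound for 24 hr at 30 deg C. Cell growth, read with BacTiter-Glo luminescence, gave the measured signal.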
# TDP43 rescue: inhibitors of TDP-43 toxicity in yeast. AID 652104. 410,000 compounds, 1.8% hits. TDP-43 expressing yeast growth rescue, BacTiter-Glo, 24 h. Potency, µM (top dose mostly 46.1 µM), without a hit: top-dose growth rescue (activation), actives largely listed as activators; note: % of control where 0% means no effect; nearly all actives have a fitted effect of over 50% in size
#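 Cell-based yeast growth screen: TDP-43 expression induced in galactose, inoculum OD600=0.02 after raffinose pregrowth to mid-log. Read-out BacTiter-Glo luminescence at 24 hr, 30 deg C; inhibition of toxicity seen as signal increase.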
# Abeta rescue: compounds reversing amyloid beta toxicity in yeast | yeast expressing A-beta42, growth rescue, OD600, 48 h; response scale: 0% DMSO, 100% iron-clioquinol control | Potency, µM (highest dose often 46.1 µM), actives largely listed as activators | 410,000 compounds, 0.063% hits | AID 1347071; note: nearly all actives have a fitted effect of over 55% in size
#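 Yeast growth medium received pinned compounds, then yeast cells expressing toxic A-beta were added; plates incubated at 30 C for 48 hr. Growth read as absorbance at 600 nm, normalized to DMSO and equimolar FeCl3 plus clioquinol controls.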
# FUS yeast rescue: FUS proteinopathy suppression in yeast. S. cerevisiae FUS-expressing, growth rescue, OD600, 24 h. Potency, µM (titrated, usually from 76.6 µM), usual class: activators. 390,000 compounds, 0.24% hits. AID 1347120;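 note: plate controls were DMSO vehicle for no effect and reference control for full effect; nearly all actives have a fitted effect of over 55% in size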
#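 Steps: raffinose overnight preculture; dilution to OD 0.005 in 2% galactose minimal medium; compound addition (concentration series); 24hr at 30C, 99% humidity; absorbance read at 600 nm.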
# An asterisk follows results filed as active; i = inactive; ? = inconclusive; . = no result given; [ ] = remark or other dose. In the library only some 2.1% were active in any assay of this set; here they are far more common. Calls come from the whole dose curve; as a rule, active = well fitted curve in the direction sought with a large enough effect; inconclusive = small, poorly fitted or top-dose-only effect, or another doubt; inactive = no such curve, though single readings can be large; an effect the other way counts as inactive or inconclusive. Potency is the fitted concentration of half-maximal effect.
SMILES,aSyn rescue,TDP43 rescue,Abeta rescue,FUS yeast rescue
CCOc1ccc(C(=O)COc2ccc(NC(C)=O)cc2)cc1,6.9%,-1.0%,i,11.2µM*
COc1cc(NC(=O)CCc2c(C)nc3c4c(C)cc(C)nc4nn3c2C)cc(OC)c1,.,11.1%,i,i
Cc1ccc(Cn2c(=O)n(-c3cc(C)cc(C)c3)c(=O)c3oc4ccccc4c32)cc1,.,28.4%,i,i
Fc1cccc(Cc2c(-c3cccc(Br)c3)nc3ccc(Cl)cn23)c1,-2.0%,25.1µM*,i,i
COc1ccc(-c2c(Cc3ccccc3)nc(NC(=O)c3ccccc3F)n2C)cc1,.,.,.,i
COc1ccccc1N1CCN(CCN2C(=O)CC(=C3c4ccccc4-c4ccccc43)C2=O)CC1,-11.8%,2.7%,i,15.8µM*
Cc1ccccc1Nc1nc(N)nc(CSc2nc3ccccc3s2)n1,3.8%,20µM*,i,.
NC(=O)c1ccsc1NC(=O)CSc1n[nH]c(N)n1,-7.5%,0.0%,i,i
Cc1ccc(OCCOc2ccc(Cl)cc2Cl)c(Br)n1,.,.,.,i
COc1ccccc1-c1nc(S(=O)(=O)c2ccccc2)c(N2CCC(C)CC2)o1,.,16.6%,i,i
CC(Oc1ccccc1)C(=O)Nc1nnc(S(=O)(=O)N2CCCCCC2)s1 (stereo not drawn),-21.4%,20µM*,i,i
c1ccc2c(CCc3c[nH]c4ccccc34)ccnc2c1,-16.1%,.,.,.
CC1CCCN(C(=O)CSc2c3c(nc4cc(Cl)ccc24)CCCC3)C1 (stereo not drawn),.,17.8µM*,i,i
COc1ccc(OCC(=O)NCc2ccc3c(c2)CCN3C(=O)c2ccccc2)cc1,.,25.1µM*,i,i
Cc1ccc(NC(=O)CCSc2nnc(C)s2)cc1,1.6%,15.2%,i,i
CCc1ccc2nc(N(Cc3cccnc3)C(=O)c3cccs3)sc2c1,.,31.6µM*,i,i
CCOC(=O)c1cc(C)n(Cc2cccc(OC)c2OC)c1C,-15.2%,20µM*,i,i
COC(=O)[C@]1(C)CN(C(=O)OC(C)(C)C)C2=C1C(=O)C[C@@](C)(C(=O)OC(C)(C)C)C2,.,.,.,i
COc1cccc(CNC(=O)COC(=O)c2cc([N+](=O)[O-])ccc2N2CCCC2)c1,3.7%,35.5µM*,i,.
CC(=O)Nc1nc2ccc(Br)cc2s1,-18.3%,12.6µM*,i,i
Cc1cc(Nc2ccccc2)n(-c2nc3ccccc3[nH]2)n1,10.1%,15.8µM*,i,i
COc1ccc(CN(Cc2ccccc2)C(=O)c2cccc(C#N)c2)cc1COc1ccc(NC(C)=O)cc1,-6.0%,.,.,.
CCOc1ccc(N(CC(=O)NCCSCc2ccccc2Cl)S(C)(=O)=O)cc1,7.6%,8.5%,i,i
COc1ccc2c(c1)-c1c(ssc1=S)C(C)(C)N2,2.3%,17.8µM*,i,i
Cc1csc(Nc2ccc(Cl)cc2)n1,-7.0%,15.8µM*,?,i
SMILES,aSyn rescue,TDP43 rescue,Abeta rescue,FUS yeast rescue
O=C(Nc1ccc(Br)cc1F)N1CCC2(CC1)Oc1ccccc1C(=O)N2Cc1ccccc1F,.,-24.1%,i,i
COc1ccc(-c2noc(CCc3ccccc3)n2)cc1,-11.0%,17.8µM*,i,i
COc1ccc(S(=O)(=O)Oc2ccc3ccccc3c2)cc1,-0.9%,?,i,.
O=C(c1ccc(N2CCCC2=O)cc1)N1CCN(c2ccccc2O)CC1,-0.7%,9.4%,i,i
O=[N+]([O-])c1ccc(-c2nc(Cl)c3c(n2)CCCC3)o1,-5.6%,7.08µM*,i,i
CC1CCc2c(sc(NC(=O)C3CCCO3)c2C#N)C1 (stereo not drawn),-7.9%,27.4%,i,i
Cc1cccc(N2CCN(c3ncnc4c3nc3n4CCCCC3)CC2)c1C,.,22.4µM*,i,i
CCOc1ccc(C(=O)Nc2cc(-c3nc4ccccc4[nH]3)ccc2Cl)cc1[N+](=O)[O-],-13.7%,3.98µM*,i,.
CCOC(=O)/C(=C\c1cccnc1)C(=O)c1cc(C(C)=O)c(Nc2ccccc2)s1,-20.9%,3.16µM*,i,.
O=C(N1CCC(n2nc(-c3ccccc3)oc2=O)CC1)C1(c2ccc(Cl)cc2)CC1,?,22.4µM*,.,?
CN(Cc1ccco1)S(=O)(=O)c1ccc(CN2C(=O)c3cccnc3C2=O)s1,?,17.8µM*,i,i
COC(=O)[C@H]1C[C@]2(C/C=C(\C)CCC=C(C)C)c3ccccc3N[C@H]2N1,.,.,.,i
O=C(COc1ccccc1F)Nc1ccc2nc(SCC(=O)N3CCOCC3)sc2c1,.,-2.1%,i,i
Fc1ccc(-c2nc3ccc(Br)cn3c2Cc2cccc(F)c2)cc1,-8.5%,16.2%,i,i
Cn1ccc2c(-c3ccc(CO)cc3)cc3c(c21)C1CCC3O1 (stereo not drawn),?,11.6%,i,i
COc1ccccc1N1CCN(C(CNC(=O)C(=O)NCCc2ccccc2)c2cccnc2)CC1 (stereo not drawn),.,11.8%,i,i
Cn1c(=O)cc(OCCCC(=O)Nc2cc(-c3cn[nH]c3)ccn2)c2ccccc21,.,.,.,i
Cc1ccccc1NC(=S)c1nc2ccccc2[nH]1,15.3%,17.8µM*,?,i
C=CCc1c(C)nc2c(OC)cccc2c1Cl,25.8%,14.9%,i,i
COc1cc([C@@H]2c3cc4c(cc3[C@H](O)[C@H]3COC(=O)[C@@H]23)OCO4)cc(OC)c1OC,1.8%,.,.,.
COc1ccc(-n2c(SCC(=O)N3CCCCC3C)nnc2-c2ccncc2)cc1 (stereo not drawn),.,.,.,i
Cc1cc(=O)n(CC(=O)N2CCN(c3ccccc3F)CC2)c2c1c(C)nn2C,.,?,i,i
CCCNC(=O)C[C@H]1CC[C@H]2[C@@H](COc3ccc(NC(=O)c4cncs4)cc3C(=O)N2C)O1,.,.,.,i
COc1ccc(-c2csc(C(O)c3ccc(F)cc3)n2)cn1 (stereo not drawn),1.7%,35.5µM*,i,i
COC(=O)[C@]12CCCCC=C1N(Cc1ccco1)C(=O)[C@H](CC(=O)N1CCC(c3ccccc3)CC1)C2,6.8%,12.6µM*,i,i
SMILES,aSyn rescue,TDP43 rescue,Abeta rescue,FUS yeast rescue
Cc1ccc(Cl)cc1-n1ncc2c(NCCc3ccccc3)ncnc21,.,22.4µM*,i,i
O=[N+]([O-])c1cc(C(F)(F)F)ccc1NCCc1c[nH]c2ccc(O)cc12,16.7%,6.4%,i,i
CN(C)c1ccc(/C=C/c2ccnc3cc(Cl)cc(Cl)c23)cc1,1.0%,.,.,.
CC(=O)Nc1ccc2c(c1)nc(C)n2-c1ccccc1,0.5%,-5.4%,i,i
Cc1ccccc1OCC(=O)NCC(=O)OCc1ccc2ccccc2c1,-7.6%,.,.,.
O=S(=O)(c1cccc(-c2csc(-c3ccccc3)n2)c1)N1CCOCC1,8.3%,-1.8%,i,i
C=CCC[C@@H](Cc1ccc(F)cc1)C(=O)OC[C@@H]1CCCN1C(=O)[C@@H](CC=C)CC(=O)N(CCO)Cc1ccccc1,-0.6%,-5.1%,i,20µM*
CC(C)(C)NC(=S)Nc1ccc(Br)cc1,-17.9%,15.8µM*,i,i
